Sm TGR inh – inhibitors of Schistosoma mansoni thioredoxin glutathione reductase; 360,000 compounds, 3% hits; purified TGR, DTNB reduction, TNB absorbance 405 nm; Q962Y6; Potency, µM (doses to about 114 µM), without a hit: at the top dose activity change, negative = inhibition, actives largely listed as inhibitors; further: potency means the concentration at half of the fitted maximal effect; nearly all actives have a fitted effect of over 60% in size
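TGR 20 nM + NADPH 100 uM (dispensed conc.), cpd preinc 15 min RT; start with NADPH (500 uM addition) then DTNB (15 mM addition). Kinetic TNB absorbance, 405 nm filter. Four-parameter Hill fit across titration.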
Pf growth 96h – P. falciparum growth inhibition at 96 hours. 320,000 compounds, 6.9% hits. P. falciparum luciferase reporter growth, 96 h. Potency, µM (highest dose often 28.7 µM), for the others: at the top dose activity change, negative = inhibition, usual class: inhibitors; further: potency means the concentration at half of the fitted maximal effect
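Luminescence readout: decreased luciferase signal marks inhibited growth of reporter-expressing P. falciparum in infected red cells (2% hematocrit, 0.05% parasitemia final), exposed to compound two generations (96 h, 37 C, 5% CO2).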
HCMV inh – blocks human cytomegalovirus replication; HFF cells, HCMV-luciferase reporter, 72 h; hits give low values; activity change, negative = inhibition, % at 57.5 µM; 410,000 compounds, 4.5% hits; in the data active means activity change below about -60%; inconclusive means no clear call, values can overlap the other calls; inactive means above about -39%
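Two compound doses tested in HFFs infected with HCMV-luciferase, MOI 1 PFU/cell, 72 h at 37C. Lysate luminescence read with OneGlo; data normalized against buffer-only and 10uM Salinomycin inhibitor controls.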
Pf growth 48h – inhibits P. falciparum growth in the first generation, 48 h; AID 504832; Potency, µM (top dose mostly 28.7 µM), without a hit: at the highest dose activity change, negative = inhibition, usual class: inhibitors; 310,000 compounds, 5.9% hits; P. falciparum luciferase growth in erythrocytes, 48 h; further: potency means the concentration at half of the fitted maximal effect
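In quantitative HTS format, infected erythrocytes bearing luciferase-reporter parasites were treated for a single generation at 37 C. Luminescence after adding detection reagent served as the growth measure.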
FBPA Giardia inh – blocks Giardia fructose-bisphosphate aldolase activity; A8B2U2; purified Giardia FBPA; Potency, µM (titrated, usually from 59.6 µM), inactives show at the highest dose activity, negative = inhibition, most hits filed as inhibitors; 290,000 compounds, 0.71% hits; further: potency means the concentration at half of the fitted maximal effect; nearly all actives have a fitted effect of over 55% in size
Target sequence (A8B2U2 whole entry, looked up): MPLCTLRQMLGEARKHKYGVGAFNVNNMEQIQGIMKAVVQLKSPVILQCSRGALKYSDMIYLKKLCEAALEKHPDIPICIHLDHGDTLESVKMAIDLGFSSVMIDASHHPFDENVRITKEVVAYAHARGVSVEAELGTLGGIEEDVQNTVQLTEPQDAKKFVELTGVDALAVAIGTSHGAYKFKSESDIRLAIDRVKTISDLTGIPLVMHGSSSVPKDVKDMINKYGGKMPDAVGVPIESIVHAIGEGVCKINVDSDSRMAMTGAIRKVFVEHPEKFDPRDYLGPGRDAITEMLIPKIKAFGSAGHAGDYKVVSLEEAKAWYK
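40 nM FBPA preincubated 10 min at RT with compound (up to 57.5 uM final), then substrate plus GAPDH/TPI/NAD/arsenate coupling and diaphorase/resazurin added. Fluorescence read after 20 min at RT, 525/598 nm.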
* marks the source's active call; other numbers are inactive results; ? = inconclusive; . = no result given; ! = a repeat was not active; [ ] = remark or other dose. Only some compounds are listed: those with a hit (about 14% of all), similar ones and a draw of the others. Unless noted, the call rests on the fitted dose curve; in most records, active means well fitted curve in the direction sought with a large enough effect; inconclusive means small, poorly fitted or top-dose-only effect, or another doubt; inactive means no such curve, though single readings can be large; an effect the other way counts as inactive or inconclusive. On the % scale 0 is the no-effect control and ±100 the full control effect.

SMILES | Sm TGR inh | Pf growth 96h | HCMV inh | Pf growth 48h | FBPA Giardia inh
CC(C)c1ccc(C(O)P(=O)(OC2CCCCC2)OC2CCCCC2)cc1 (stereo not drawn) | 8% | ? | ? | -1% | -2%
Cc1ccc(S(=O)(=O)Nc2cccc(S(=O)(=O)Nc3ccccc3C(=O)O)c2)c(C)c1 | . | . | -15 | . | .
CCOC(=O)Nc1ccc(Oc2ccccc2)cc1 | 18% | ? | 49 | 14% | -6%
CCn1c(CNc2ccc(C)cc2)nnc1SCC(N)=O | -8% | ? | 25 | 8% | -10%
Cc1ccc(S(=O)(=O)NCC(=O)N(CCc2ccccc2)CC(=O)NCc2ccco2)cc1 | 35µM* | ? | -35 | -27% | 4%
CS(=O)(=O)Nc1ccc(-c2cnc3cccnn23)cc1 | . | . | -64* | . | .
CCOC(=O)Cn1c(=N)n(Cc2ccccc2)c2ccccc21 | 7% | 16% | 7 | -2% | 7%
Oc1ccc(Cc2ccccc2)c2cccnc12 | . | . | -100* | . | .
CCOc1ccc(N(CC(=O)Nc2ccc(OC)cc2OC)S(=O)(=O)c2c(C)[nH]c(=O)[nH]c2=O)cc1 | 1% | 33% | -25 | ? | .
COc1ccc(CN2CCN(Cc3ccc4cc(F)ccc4n3)CC2CCO)c(C)c1C (stereo not drawn) | 22µM* | ? | 7 | ? | -18%
Cc1ccc(CNC(=O)C2CC3Cn4c(nc5ccccc54)C3N2C)o1 (stereo not drawn) | 35µM* | 26% | 2 | -21% | .
Cc1c(-c2ccccc2)nc(N)c(C#N)c1-c1ccco1 | 35µM* | . | -2 | 21% | -5%
CN1CC(C(=O)c2cccc(C(F)(F)F)c2)C(c2ccc(Cl)cc2)C1 (stereo not drawn) | -3% | ? | -72* | ? | -3%
CCc1[nH]nc2c1C(c1cccc(OC(=O)N3CCOCC3)c1)C(C#N)=C(N)O2 (stereo not drawn) | 3% | -9% | 10 | -1% | -7%
COc1ccc(N2C(=O)CC3(CCCC3)CC2=O)cc1 | -9% | 6.6µM* | -19 | 21% | 4%
CC1CCN(C2CC(=O)N(c3ccccc3)C2=O)CC1 (stereo not drawn) | 28µM* | 30% | -11 | 15% | 5%
CCOC(=O)/C(C#N)=C/Nc1ccccc1NS(=O)(=O)c1cccc(C(C)=O)c1 | -7% | ? | -16 | ? | 15%
CCOc1ccc(S(=O)(=O)Nc2cc(Cl)ccc2OC)c2cccnc12 | -9% | . | 7 | . | .
CN(C)CCCNc1cc(O)c2ncccc2c1 | -22% | 4.7µM* | -78* | 4.1µM* | .
N#Cc1ccc(CSc2nnc(-c3cccc(S(=O)(=O)N4CCCCC4)c3)o2)cc1 | -9% | ? | -66* | 13µM* | -9%
CC(C)N1CC2(CC(c3ccc(Cl)cc3Cl)=NO2)CN1C(=O)c1ccc(C(C)(C)C)cc1 (stereo not drawn) | . | . | -10 | . | .
CCc1ccc(/C=c2\s/c(=C\C(=O)C(C)(C)C)[nH]c2=O)cc1 | 0% | . | 19 | 3.3µM* | -7%
COc1ccc(NS(=O)(=O)c2cccc(C(=O)NCc3ccccc3CN3CCOCC3)c2)cc1 | . | . | -29 | . | .
CCN(c1cccc(C)c1)S(=O)(=O)c1ccc(-n2cccn2)cc1 | ? | 0% | -8 | 0% | .
C=CCN=C1N[C@@H](c2cccc(C(F)(F)F)c2)C(C(=O)OC)=C(C)N1CC | -33% | 3.3µM* | 99 | 10µM*! | 16µM*
SMILES | Sm TGR inh | Pf growth 96h | HCMV inh | Pf growth 48h | FBPA Giardia inh
O=C(N/N=C/c1cccs1)c1cccc(NC(=O)c2ccccc2Cl)c1 | -7% | -13% | -27 | 5% | 1%
Cc1ccn2c(-c3csc(NCc4ccccc4)n3)c(C)nc2c1 | 3% | 8% | -81* | 13µM* | ?
Cc1c(N)cc(N)cc1C(=O)O | -28% | 38% | ? | ? | 4.5µM*
CCOc1cccc(NC(=O)C2CC(=O)N(C)C(=Nc3ccccc3)S2)c1 (stereo not drawn) | -3% | 3.7µM* | 2 | ? | -4%
CCCOc1ccc(C(=O)CCC(=O)OCC(=O)N(CC)c2c(N)n(Cc3ccccc3)c(=O)[nH]c2=O)cc1 | . | . | 30 | . | .
CCOC(=O)[C@]12Cc3cc(C)ccc3[C@H]1N(CCC(=O)OC)C(=O)c1ccccc12 | . | . | -110* | . | .
Cc1ccc2[nH]c(=O)c(C(c3nnnn3Cc3ccccc3)N3CCc4ccccc43)cc2c1 (stereo not drawn) | 20µM* | . | 8 | . | ?
Cc1cc(NC(=O)CCC(=O)N(c2ccccc2)C(C(=O)NCC2CCCO2)c2cccnc2)no1 (stereo not drawn) | -20% | 10µM* | 1 | -1% | 13%
COC(=O)c1[nH]c2ccc(C)cc2c1NC(=O)CCN1CCN(Cc2ccc3c(c2)OCO3)CC1 | -17% | 8.3µM* | -39 | ? | -3%
N[C@H](Cc1ccc(O)cc1)C(=O)O | . | . | . | . | -5%
COC(=O)c1ccc(C2C(C(=O)c3cc4ccccc4o3)=C(O)C(=O)N2CCCN(C)C)cc1 (stereo not drawn) | 11µM* | 38% | 7 | 4% | 18%
O=C(/C=C/c1ccc(Cl)cc1Cl)Nc1ccncc1 | 7% | -5% | -4 | 21% | 1%
CCN(C1CCS(=O)(=O)C1)S(=O)(=O)c1ccc2ccccc2c1 (stereo not drawn) | -2% | 18% | -11 | -1% | .
COCCCN(C(=S)NC(=O)C(C)(C)C)c1c(N)n(Cc2ccccc2)c(=O)[nH]c1=O | 1% | -3% | -28 | -2% | -19%
Cc1c(C(=O)NNC(=S)Nc2ccc(S(N)(=O)=O)cc2)oc2ccccc12 | -2% | ? | -2 | ? | 3%
Nc1cc(N)nc(SCC(=O)NNC(=O)Cc2ccccc2)n1 | 8% | 21% | 36 | 0% | -1%
Cc1ccc(N2C(=O)C3ON(c4ccccc4)C(c4ccncc4)C3C2=O)cc1 (stereo not drawn) | 16µM* | . | 24 | 21% | 19%
COC(=O)C[C@@H]1CC[C@H](NC(=O)Nc2ccc(OC)cc2)[C@@H](CO)O1 | . | . | 92 | . | .
O=C1NC(=O)N(c2ccccc2)C(=O)/C1=C/C=C/c1ccco1 | 10µM* | 22% | -100* | 21% | -13%
CCOc1ccc(CNC(=O)c2ccc3nc(N4CCOCC4)sc3c2)cc1 | 25% | 1% | 12 | -1% | -4%
Cc1ccc(NC(=O)Cc2ccc(Cl)c(Cl)c2)cc1S(=O)(=O)N(C)C | -7% | -77% | -61* | 5% | 2%
O=C(Nc1ccc(F)c(Cl)c1)C1CC(=O)n2c(nc3ccccc32)N1 (stereo not drawn) | . | 20% | 0 | 4.7µM* | 3%
Nc1nc2c(ncn2C2C[C@H](O)[C@@H](CO)O2)c(=O)[nH]1 (stereo partly drawn) | -1% | 3% | -2 | 3% | .
COC(=O)c1sccc1NC(=O)c1ccc(C(C)C)cc1 | -2% | 10µM* | 182 | 14% | -4%
O=C1Cc2cc(NS(=O)(=O)c3ccc([N+](=O)[O-])cc3)cc3c2N1CCC3 | 6% | 10% | -9 | -8% | .
